# The entries come from a sample that favours hits as a whole.
# ALOX12 inh = Primary qHTS assay for inhibitors of human arachidonate 12S-lipoxygenase (ALOX12): Round 2; Polyunsaturated fatty acid lipoxygenase ALOX12 (Homo sapiens), P18054; purified 12hLO, xylenol orange hydroperoxide absorbance; Potency, µM (titrated, usually from 108 µM), most hits filed as inhibitors; 580,000 tested, 1.1% active; AID 1671190, 2021
#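 Purified human 12hLO (150 nM final) in 25 mM Hepes, 0.01% Triton X-100, pH 7.0 was preincubated 15 min at room temperature with compound. Then 40 uM arachidonic acid was added, 30 min. Hydroperoxide was read by Fe-XO absorbance ratio 573/405 nm.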
# Glioma ERSR ind = qHTS for Inducers of the Endoplasmic Reticulum Stress Response (ERSR) in Human Glioma: qHTS | U87-MG GRP78 promoter luciferase reporter, 16 h | Potency, µM, actives largely listed as activators | 420,000 tested, 0.02% active | AID 602332, 2012; further: series mostly up to about 76 µM; nearly all actives have a fitted effect of over 35% in size
#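 Stably transfected U87-MG human glioma cells carrying a GRP78-based luminescent sensor were seeded at 1000 cells/well, pin-dosed with compounds and incubated 16 h. Luciferase reagent was then added, and end-point luminescence was read after 10 min at room temperature.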
# Sfp inh = qHTS Assay for Inhibitors of Bacillus subtilis Sfp phosphopantetheinyl transferase (PPTase); 4'-phosphopantetheinyl transferase ffp (Bacillus subtilis), Q9F4F7; Biochemical Sfp PPTase activity, qHTS; Potency, µM, hits mostly inhibitors; 310,000 tested, 3.5% active; AID 1490, 2009;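 further: the enzyme is Sfp with the accession as filed and its product quenches rhodamine fluorescence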
#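 Compounds were incubated with enzyme (final 15 nM) for 15 min at room temperature before substrate addition started the reaction. Fluorescence at 525 nm excitation, 598 nm emission was recorded immediately and after 30 minutes.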
# VDR inh = Inhibitors of the vitamin D receptor (VDR): qHTS | Vitamin D3 receptor (Homo sapiens), P11473 | VDR-SRC2-3 peptide fluorescence polarization, 2 h | Potency, µM, usual class: inhibitors | 400,000 tested, 0.93% active
# Target sequence (P11473 whole entry, looked up): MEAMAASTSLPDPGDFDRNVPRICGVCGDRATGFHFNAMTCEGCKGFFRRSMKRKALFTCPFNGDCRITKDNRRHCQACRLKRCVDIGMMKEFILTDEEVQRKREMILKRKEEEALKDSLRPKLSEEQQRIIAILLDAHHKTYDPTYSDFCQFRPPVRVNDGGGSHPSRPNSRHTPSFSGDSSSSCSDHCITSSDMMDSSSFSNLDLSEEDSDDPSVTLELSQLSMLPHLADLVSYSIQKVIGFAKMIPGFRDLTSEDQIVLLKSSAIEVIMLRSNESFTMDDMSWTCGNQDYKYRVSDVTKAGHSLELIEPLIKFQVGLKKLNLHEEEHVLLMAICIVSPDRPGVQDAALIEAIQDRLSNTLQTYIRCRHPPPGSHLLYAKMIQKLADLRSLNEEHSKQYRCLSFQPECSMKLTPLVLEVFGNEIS
#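 The screen uses fluorescence polarization to detect compounds that interfere with recruitment of the SRC2-3 coactivator peptide to VDR; plates are read after 2 h at room temperature.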
# G9a block = qHTS Assay for Inhibitors of Histone Lysine Methyltransferase G9a; AID 504332, 2011; 350,000 tested, 8.8% active; Potency, µM (doses to about 102 µM), actives largely listed as inhibitors; G9a H3K9 monomethylation, AlphaScreen, 2 h; Histone-lysine N-methyltransferase EHMT2 (Homo sapiens), Q96KQ7; further: nearly all actives have a fitted effect of over 75% in size
# Target sequence (Q96KQ7 913-1193 limits assumed): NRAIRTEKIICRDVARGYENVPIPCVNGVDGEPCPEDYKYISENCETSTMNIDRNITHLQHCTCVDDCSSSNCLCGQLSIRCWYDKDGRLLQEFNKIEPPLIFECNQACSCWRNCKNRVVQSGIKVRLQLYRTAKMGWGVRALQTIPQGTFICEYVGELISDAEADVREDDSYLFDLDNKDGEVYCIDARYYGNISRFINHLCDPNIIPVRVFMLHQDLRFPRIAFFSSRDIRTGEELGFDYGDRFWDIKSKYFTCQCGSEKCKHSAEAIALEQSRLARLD
#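 Step 1: enzyme (final 20 nM) with compound, 15 min RT. Step 2: substrate peptide 500 nM and SAM 20 uM, 2 h RT. Step 3: anti-H3K9me1 antibody and AlphaScreen beads, 10 min, then plate read.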
# Numbers stand for hits; . = inactive; ? = inconclusive; / = no result given; [ ] = another dose, or the depositor's remark. The call rests on the fitted dose curve; in most records, active means well fitted curve in the direction sought with a large enough effect; inconclusive means small, poorly fitted or top-dose-only effect, or another doubt; inactive means no such curve, though single readings can be large; an effect the other way counts as inactive or inconclusive.
SMILES,ALOX12 inh,Glioma ERSR ind,Sfp inh,VDR inh,G9a block
COc1ccc(N2CCCCS2(=O)=O)cc1S(=O)(=O)NCCc1ccccc1F,.,/,/,/,/
Cc1ccsc1CN(CC1CCCO1)C(=O)COc1ccccc1 (configuration not stated),.,/,/,/,/
CCN(CC)C(=O)CSc1nnc(-c2ccco2)n1Cc1ccco1,.,.,.,.,40µM
CC(=O)Nc1ccc(-c2csc(Nc3cccc(C)n3)n2)cc1,?,.,.,.,.
Cc1ccc(C)n1NC(=O)c1cccs1,.,.,.,.,.[12.7 µM]
CCC(C)NC(=O)N(C)C1CCN(c2ccc(Cl)cc2)CC1 (configuration not stated),.,/,/,/,/
Cc1cccc(OCCCCNCc2ccccc2)c1,.,.,.,.,13µM
O=C(Sc1nnnn1C1CCCCC1)c1cccs1,/,/,35µM,/,?
COc1ccc(O[C@H]2C=C[C@@H](c3ccccc3)O[C@@H]2COC(=O)CCC(C)=NO[C@@H]2O[C@H](COC(C)=O)[C@@H](OC(C)=O)[C@H](OC(C)=O)[C@H]2OC(C)=O)cc1,/,/,.,/,50µM
Cc1cc(C)c(NC(=O)CN(C)CC(=O)NC(=O)NCc2ccccc2)c(C)c1,.,/,/,/,/
C=CCc1ccccc1OCC(O)CN1CCOCC1 (configuration not stated),40µM,.,/,.,/
N#CC1=C2SCN(c3ccccc3)CN2C(=O)CC1c1c(Cl)cccc1Cl (configuration not stated),3.16µM,.,5.01µM,22.4µM,1.41µM
CCOC(=O)c1c(CSC(=N)N)n(-c2ccc(Br)cc2)c2cc(Br)c(OC(C)=O)cc12,.,.,?,.,71µM
COc1ccc(Br)cc1S(=O)(=O)NCCN(C)C,.,/,/,/,/
O=C(CSc1ccc2c(c1)OCCCO2)Nc1ccccc1,.,/,/,/,/
CCCC(=O)N(c1ccc(OC)cc1OC)C1C=CS(=O)(=O)C1 (configuration not stated),.,/,/,/,/
COc1ccc(N2CCN(C(=O)C(C)(C)Oc3ccc(Cl)cc3)CC2)cc1,.,.,?,.,7.9µM
CCOc1ccc(CCNC(=O)COC(=O)/C=C/c2ccc(OC)c(OC)c2)cc1OCC,.,.,.,.,.
Cc1ccc(C(=O)OCC(=O)NCc2ccco2)cc1,.,.,.,.,?
Cc1cccc(-c2nc(CSc3n[nH]c(N)n3)no2)c1,.,/,/,/,/
NC1=C(c2ccc(F)cc2)C(=O)CS1,.,.,79.4µM,?,.[0.501 µM]
O=C(O)c1cc(N/N=C/c2ccc(N3CCOCC3)s2)ccc1Cl,?,.,56µM,.,2.2µM
CCCCCCn1c(SCC(=O)c2ccccc2)nc2c1c(=O)n(C)c(=O)n2C,.,/,/,/,/
CSc1nc(NCCN(C)C)c2sc3nc(-c4ccco4)c4c(c3c2n1)CCC4,.,.,/,.,/
C#CC(C)(CC)NC(=O)c1ccccc1C(=O)O (configuration not stated),.,/,/,/,/
SMILES,ALOX12 inh,Glioma ERSR ind,Sfp inh,VDR inh,G9a block
CC(C)c1ccccc1NC(=O)c1cnccn1,.,.,.,.,.[12.7 µM]
COc1ccc(-c2nn(-c3ccccc3)cc2C2=NN(S(C)(=O)=O)C(c3cccs3)C2)cc1 (configuration not stated),.,/,/,/,/
Cc1nc2ccc(CCO)cc2s1,.,.,.,.,1.1µM
COc1cccc(NC(=O)O[C@@H]2CC[C@]3(C)[C@H](CC[C@H]4OC(=O)C[C@H]43)[C@]2(C)CO)c1,.,/,/,/,/
COC(=O)CC(N)c1cccc(C)c1C (configuration not stated),.,/,/,/,/
CCOC(=O)C1(Cc2ccc(OC)cc2)CCNCC1,.,/,/,/,/
COc1ccc(Br)cc1C1CC(=O)N2CN(Cc3ccccc3)CSC2=C1C#N (configuration not stated),?,.,2.24µM,70.8µM,1.41µM
Cc1nn(-c2nc3c(c(=O)n(Cc4c(F)cccc4Cl)c(=O)n3C)n2C)c(C)c1C,.,/,/,/,/
O=C(/C=C/c1cccs1)Nc1scc(-c2ccccc2)c1C(=O)O,44.7µM,.,31.6µM,.,31.6µM
O=[N+]([O-])c1ccc(Cl)c(S(=O)(=O)Nc2cccc(-c3ccc(N4CCOCC4)nn3)c2)c1,.,.,/,.,50µM
CC(C)(C)N=C1NN=C(c2cc3ccccc3o2)CS1,.,.,.,.,40µM
CCOc1ccccc1NC(=O)C(CC)Sc1nc2ccncc2[nH]1 (configuration not stated),?,.,?,.,8.91µM
CC1=CC(=O)c2c(O)ccc(O)c2C1=O,/,/,25µM,/,.
CCC(=O)N1N=C(c2ccc(C)o2)CC1c1ccc(N(C)C)cc1 (configuration not stated),.,.,.,.,50.1µM
CC(C)Oc1ccc(C(CCN)C2CCCCC2)cc1 (configuration not stated),?,.,?,.,16µM
Cc1cc(C)c(OCCOCCN2CCN(C)CC2)c(Cl)c1,?,.,.,.,3.5µM
O=C(Cn1cnc2ccccc2c1=O)Nc1ccc2c(c1)OCO2,.,.,.,.,.
CC(C)c1cc(=O)oc2cc(OCC(=O)NC3(C#N)CCCCC3)ccc12,.,/,/,/,/
Cc1cccc2nc(-c3ccco3)c(Nc3ccc4c(c3)OCO4)n12,?,.,?,.,35µM
Cc1ccc2[nH]c(=O)c(CN(CCCO)S(=O)(=O)c3c(C)ccc4nsnc34)cc2c1,.,.,.,.,.[12.7 µM]
CCOC(=O)c1c(CSc2nc(C)cc(C)c2C#N)n(C)c2cc(Br)c(OC(C)=O)cc12,.,.,.,.,.
CCCNc1c(NC(=O)Nc2cc(Cl)ccc2C)c(=O)oc2ccccc12,.,/,/,/,/
CCN1CCC(O)(/C=C/c2ccc(C(C)C)cc2)C(C(=O)/C=C/c2ccc(C(C)C)cc2)C1 (configuration not stated),1.78µM,.,/,39.8µM,/
COCCn1c(COc2ccc(C(C)(C)c3ccccc3)cc2)n[nH]c1=S,15.8µM,/,/,/,/
C/C(=N\O)C1CCCCCCCCCCC1,.,/,/,/,/
SMILES,ALOX12 inh,Glioma ERSR ind,Sfp inh,VDR inh,G9a block
CC1=C(C(=O)Nc2ccccc2)C(c2ccc(C)o2)n2c(s/c(=C\c3ccco3)c2=O)=N1 (configuration not stated),.,.,50.1µM,.,?
C=C(C)C1CC=C(C)/C(=N/NC(=O)c2ccccc2[N+](=O)[O-])C1 (configuration not stated),.,.,.,.,?
Cc1ccc(-c2ccccc2CN)c(C)c1,.[12.5 µM],/,/,/,/
Cn1cc(P(=S)(N2CCOCC2)N2CCOCC2)cc1P(=S)(N1CCOCC1)N1CCOCC1,.,.,.,.,45µM
CCC(=O)Nc1sc2c(c1C(N)=O)CCC2,.,.,.,.,.
CC(C(=O)NC1CC1)N1CCN(Cc2cccc3cccnc23)CC1 (configuration not stated),.,/,/,/,/
N#Cc1ccc(-c2nc3ccc(Cl)cn3c2Cc2cccc(Cl)c2)cc1,35.5µM,.,/,/,/
CCN1CCN(c2nc(-c3ccc(F)cc3)cc(=O)[nH]2)CC1,?,.,.,.,.
O=C(Nc1cccs1)OCCN1CCN(Cc2ccccc2)CCC1=O,.,.,.,.,45µM
COc1cc(C(=O)Nc2nnc(SC)s2)c([N+](=O)[O-])cc1OC,.,.,.,.,31.6µM
CSCc1ccc(C(=O)N2CCCC(Nc3ccc(F)cc3)C2)o1 (configuration not stated),.,.,.,.,?
O=C(NC1CCCc2c1[nH]c1ccccc21)c1n[nH]c2c1CCC2 (configuration not stated),.,/,/,/,/

# Compound activity from PubChem.
